What all share (assay): DAPPL (digital affinity profiling via proximity ligation, sequencing); 10 mM Tris-HCl pH 7.5, 50 mM NaCl, 1 mM DTT, 4% glycerol, room temperature, 30 min; GST-TFs on glutathione beads, 16-mer random dsDNA library, 0.1% formaldehyde crosslink after washing; high values mean tight binding
What all share (settings): protein: recombinant; tags: N-terminal GST; dsDNA, one strand shown

In assay [1] the target is T1, ELK1 (Homo sapiens, UniProt P19419 1-428).
T1 sequence: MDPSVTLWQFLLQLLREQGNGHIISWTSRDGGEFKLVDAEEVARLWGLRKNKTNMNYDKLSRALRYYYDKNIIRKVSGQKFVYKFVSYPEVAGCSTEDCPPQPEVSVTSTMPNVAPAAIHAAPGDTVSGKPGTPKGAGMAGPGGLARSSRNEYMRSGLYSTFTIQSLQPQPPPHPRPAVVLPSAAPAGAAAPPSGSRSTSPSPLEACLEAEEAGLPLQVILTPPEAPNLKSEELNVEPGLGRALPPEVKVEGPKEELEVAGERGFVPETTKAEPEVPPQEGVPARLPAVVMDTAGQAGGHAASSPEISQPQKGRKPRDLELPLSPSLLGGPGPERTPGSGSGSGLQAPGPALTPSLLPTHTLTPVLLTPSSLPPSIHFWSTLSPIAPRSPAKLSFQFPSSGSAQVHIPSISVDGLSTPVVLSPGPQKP
The essentials: (§1)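 Beads coated with glutathione captured GST-fused human transcription factors that had been expressed in yeast, and the factors were then given DNA barcodes and pooled with a tag-only sample. The pools were incubated with 200 nmole of a random double-stranded 16-mer DNA library in Tris/NaCl/DTT/glycerol buffer for 30 min at room temperature, washed, crosslinked with 0.1% formaldehyde and proximity-ligated with BsaI/T4 ligase at 37 °C for 1 h. PCR amplification and Illumina NextSeq500 sequencing came last. Binding signal is each hexamer's read frequency for a factor divided by its frequency for the tag-only sample.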

For assay [2], the target named is T2, GABPA (Homo sapiens, UniProt Q06546 1-454).
T2 sequence: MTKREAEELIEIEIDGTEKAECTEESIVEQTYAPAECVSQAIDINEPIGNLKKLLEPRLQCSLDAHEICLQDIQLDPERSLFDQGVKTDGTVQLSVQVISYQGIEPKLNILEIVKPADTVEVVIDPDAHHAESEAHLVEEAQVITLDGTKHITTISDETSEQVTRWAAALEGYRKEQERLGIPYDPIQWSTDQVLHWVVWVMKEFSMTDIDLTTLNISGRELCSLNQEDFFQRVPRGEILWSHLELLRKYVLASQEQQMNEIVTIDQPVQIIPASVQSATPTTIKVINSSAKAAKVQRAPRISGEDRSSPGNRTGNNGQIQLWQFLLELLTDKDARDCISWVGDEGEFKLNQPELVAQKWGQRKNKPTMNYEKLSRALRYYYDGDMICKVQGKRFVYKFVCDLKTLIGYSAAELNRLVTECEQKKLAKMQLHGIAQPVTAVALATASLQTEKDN
The essentials:
as §1

Assay [3] concerns the target T3, ERG (Homo sapiens, UniProt P11308 1-479).
T3 sequence: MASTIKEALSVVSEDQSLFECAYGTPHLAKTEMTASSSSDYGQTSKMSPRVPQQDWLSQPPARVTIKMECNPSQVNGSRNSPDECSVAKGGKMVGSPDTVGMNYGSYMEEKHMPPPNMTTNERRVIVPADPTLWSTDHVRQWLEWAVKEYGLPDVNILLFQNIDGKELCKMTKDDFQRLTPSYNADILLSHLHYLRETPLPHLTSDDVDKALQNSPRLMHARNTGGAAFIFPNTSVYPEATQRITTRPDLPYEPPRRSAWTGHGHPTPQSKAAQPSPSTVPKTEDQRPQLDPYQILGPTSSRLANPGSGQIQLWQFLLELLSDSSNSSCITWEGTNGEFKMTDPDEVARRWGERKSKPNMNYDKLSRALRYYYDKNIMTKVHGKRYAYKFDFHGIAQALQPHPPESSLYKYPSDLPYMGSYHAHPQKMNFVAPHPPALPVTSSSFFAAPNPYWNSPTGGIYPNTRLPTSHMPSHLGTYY
The essentials:
as §1

Assay [4] addresses ELF1 (Homo sapiens, UniProt P32519 1-619). An outline of the steps: as §1
The target in assay [5] is T4, EHF (Homo sapiens, UniProt Q9NZC4 1-300).
T4 sequence: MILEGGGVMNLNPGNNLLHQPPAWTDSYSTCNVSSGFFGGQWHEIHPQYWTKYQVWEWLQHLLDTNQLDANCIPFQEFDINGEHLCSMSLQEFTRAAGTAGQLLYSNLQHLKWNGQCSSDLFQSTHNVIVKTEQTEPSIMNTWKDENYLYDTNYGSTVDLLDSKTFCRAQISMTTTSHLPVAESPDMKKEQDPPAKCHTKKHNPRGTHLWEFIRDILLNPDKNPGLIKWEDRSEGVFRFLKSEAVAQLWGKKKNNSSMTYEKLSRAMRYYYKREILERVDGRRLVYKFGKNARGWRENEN
The essentials:
as §1

The target in assay [6] is SPIB (Homo sapiens, UniProt Q01892 1-262). An outline of the steps:
as §1

Assay [7] deals with T5, FEV (Homo sapiens, UniProt Q99581 1-238).
T5 sequence: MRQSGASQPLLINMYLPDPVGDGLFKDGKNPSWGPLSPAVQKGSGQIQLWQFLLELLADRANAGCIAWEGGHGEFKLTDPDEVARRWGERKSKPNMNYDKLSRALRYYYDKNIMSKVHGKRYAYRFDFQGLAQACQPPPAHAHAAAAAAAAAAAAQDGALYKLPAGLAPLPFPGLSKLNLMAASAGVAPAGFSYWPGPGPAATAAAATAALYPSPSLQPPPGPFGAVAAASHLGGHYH
The essentials:
as §1

Assay [8] concerns the target ETV5 (Homo sapiens, UniProt P41161 1-510). An outline of the steps: as §1
Assay [9] addresses ELF4 (Homo sapiens, UniProt Q99607 1-663). An outline of the steps: as §1
Assay [10] has as its target T6, ETV2 (Homo sapiens, UniProt O00321 1-342).
T6 sequence: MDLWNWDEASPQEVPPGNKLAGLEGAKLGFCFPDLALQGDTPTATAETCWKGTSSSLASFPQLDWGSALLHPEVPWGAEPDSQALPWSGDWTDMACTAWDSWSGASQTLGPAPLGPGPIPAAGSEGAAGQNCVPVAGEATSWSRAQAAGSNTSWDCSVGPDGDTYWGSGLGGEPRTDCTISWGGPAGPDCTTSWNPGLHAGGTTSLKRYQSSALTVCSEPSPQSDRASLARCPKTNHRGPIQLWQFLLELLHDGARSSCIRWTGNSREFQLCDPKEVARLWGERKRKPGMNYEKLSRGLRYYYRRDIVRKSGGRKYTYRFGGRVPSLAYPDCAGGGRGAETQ
The essentials:
as §1

Assay [11] addresses T7, ETV3L (Homo sapiens, UniProt Q6ZN32 1-361).
T7 sequence: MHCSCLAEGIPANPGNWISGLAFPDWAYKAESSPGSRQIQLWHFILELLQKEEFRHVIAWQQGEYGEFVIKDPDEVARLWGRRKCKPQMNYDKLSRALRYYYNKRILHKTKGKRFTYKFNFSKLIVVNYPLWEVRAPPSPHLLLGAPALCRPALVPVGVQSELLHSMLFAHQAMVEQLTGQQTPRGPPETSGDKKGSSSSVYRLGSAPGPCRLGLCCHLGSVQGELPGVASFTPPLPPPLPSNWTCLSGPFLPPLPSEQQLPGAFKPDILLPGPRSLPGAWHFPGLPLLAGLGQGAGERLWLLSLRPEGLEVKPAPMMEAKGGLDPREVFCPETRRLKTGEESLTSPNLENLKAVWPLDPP
The essentials:
as §1

For assay [12], the target named is T8, ETS2 (Homo sapiens, UniProt P15036 1-469).
T8 sequence: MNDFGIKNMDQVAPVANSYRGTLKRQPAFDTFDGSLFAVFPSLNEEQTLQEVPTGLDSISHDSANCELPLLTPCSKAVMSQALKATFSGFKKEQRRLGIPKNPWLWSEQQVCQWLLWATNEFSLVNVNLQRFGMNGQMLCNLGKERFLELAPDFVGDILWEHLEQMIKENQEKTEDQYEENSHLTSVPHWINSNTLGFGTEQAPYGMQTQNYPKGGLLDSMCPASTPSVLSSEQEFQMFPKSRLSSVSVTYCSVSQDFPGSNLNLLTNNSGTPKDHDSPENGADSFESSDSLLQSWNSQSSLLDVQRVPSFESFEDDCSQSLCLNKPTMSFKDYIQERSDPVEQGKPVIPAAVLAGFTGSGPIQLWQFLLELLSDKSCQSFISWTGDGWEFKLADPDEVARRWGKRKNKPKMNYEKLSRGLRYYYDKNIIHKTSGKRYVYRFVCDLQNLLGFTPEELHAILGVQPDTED
An outline of the steps: as §1

The target of assay [13] is T9, SPDEF (Homo sapiens, UniProt O95238 1-335).
T9 sequence: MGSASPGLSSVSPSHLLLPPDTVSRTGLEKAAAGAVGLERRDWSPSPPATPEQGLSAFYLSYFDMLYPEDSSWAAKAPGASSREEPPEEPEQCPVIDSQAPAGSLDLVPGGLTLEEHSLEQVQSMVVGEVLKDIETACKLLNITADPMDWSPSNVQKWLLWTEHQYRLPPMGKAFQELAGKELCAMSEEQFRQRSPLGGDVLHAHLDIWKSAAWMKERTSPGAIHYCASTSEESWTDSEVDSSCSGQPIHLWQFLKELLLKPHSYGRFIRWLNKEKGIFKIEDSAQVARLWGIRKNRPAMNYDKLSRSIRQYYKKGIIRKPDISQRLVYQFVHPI
The essentials:
as §1

Assay [14] deals with T10, ETV3 (Homo sapiens, UniProt P41162-2 1-143).
T10 sequence: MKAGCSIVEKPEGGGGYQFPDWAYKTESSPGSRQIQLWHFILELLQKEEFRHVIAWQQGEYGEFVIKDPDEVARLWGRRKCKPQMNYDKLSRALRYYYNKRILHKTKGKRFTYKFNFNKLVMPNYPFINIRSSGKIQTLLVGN
An outline of the steps:
as §1

The target of assay [15] is ETV6 (Homo sapiens, UniProt P41212 1-452). The essentials:
as §1

Assay [16] deals with T11, ELK4 (Homo sapiens, UniProt P28324-2 1-405).
T11 sequence: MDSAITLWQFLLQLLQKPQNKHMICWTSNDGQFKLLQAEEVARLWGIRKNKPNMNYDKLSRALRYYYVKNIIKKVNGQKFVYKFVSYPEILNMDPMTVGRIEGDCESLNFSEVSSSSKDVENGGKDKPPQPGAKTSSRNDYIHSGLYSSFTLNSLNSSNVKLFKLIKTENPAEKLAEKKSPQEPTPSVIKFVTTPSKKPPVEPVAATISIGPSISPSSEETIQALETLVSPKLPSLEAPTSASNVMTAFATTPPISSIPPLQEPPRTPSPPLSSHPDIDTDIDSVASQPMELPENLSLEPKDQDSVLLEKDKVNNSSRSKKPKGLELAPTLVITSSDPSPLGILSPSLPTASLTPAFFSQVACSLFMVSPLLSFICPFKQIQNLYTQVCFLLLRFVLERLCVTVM
An outline of the steps:
as §1

Assay [17] concerns the target ETV1 (Homo sapiens, UniProt P50549 1-477). An outline of the steps: as §1
Assay [18] has as its target T12, ETV7 (Homo sapiens, UniProt Q9Y603 1-341).
T12 sequence: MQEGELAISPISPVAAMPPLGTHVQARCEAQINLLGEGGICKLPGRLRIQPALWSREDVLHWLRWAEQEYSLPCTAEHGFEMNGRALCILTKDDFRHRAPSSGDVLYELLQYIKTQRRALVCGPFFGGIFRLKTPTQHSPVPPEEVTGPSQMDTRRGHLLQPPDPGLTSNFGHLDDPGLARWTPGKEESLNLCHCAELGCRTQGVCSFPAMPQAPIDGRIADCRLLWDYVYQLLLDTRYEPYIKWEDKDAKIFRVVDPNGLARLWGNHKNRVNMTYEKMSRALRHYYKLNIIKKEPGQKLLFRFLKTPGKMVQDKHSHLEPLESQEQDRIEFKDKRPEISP
The essentials:
as §1

Sequence of ETV5 (P41161 whole entry): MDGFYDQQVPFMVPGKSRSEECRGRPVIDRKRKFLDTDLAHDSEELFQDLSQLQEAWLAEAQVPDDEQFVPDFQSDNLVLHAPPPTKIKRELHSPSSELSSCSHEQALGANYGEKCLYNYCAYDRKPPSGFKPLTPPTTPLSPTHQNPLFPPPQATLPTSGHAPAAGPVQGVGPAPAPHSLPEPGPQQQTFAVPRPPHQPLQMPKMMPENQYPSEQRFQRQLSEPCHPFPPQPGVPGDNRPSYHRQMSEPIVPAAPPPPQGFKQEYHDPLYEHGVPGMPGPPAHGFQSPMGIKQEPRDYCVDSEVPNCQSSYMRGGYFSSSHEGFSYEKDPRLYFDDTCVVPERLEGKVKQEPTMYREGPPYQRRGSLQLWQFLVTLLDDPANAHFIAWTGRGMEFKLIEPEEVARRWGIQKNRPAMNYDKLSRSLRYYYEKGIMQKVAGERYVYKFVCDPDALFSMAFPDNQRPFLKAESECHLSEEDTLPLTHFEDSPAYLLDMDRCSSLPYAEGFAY
Sequence of ETV6 (P41212 whole entry): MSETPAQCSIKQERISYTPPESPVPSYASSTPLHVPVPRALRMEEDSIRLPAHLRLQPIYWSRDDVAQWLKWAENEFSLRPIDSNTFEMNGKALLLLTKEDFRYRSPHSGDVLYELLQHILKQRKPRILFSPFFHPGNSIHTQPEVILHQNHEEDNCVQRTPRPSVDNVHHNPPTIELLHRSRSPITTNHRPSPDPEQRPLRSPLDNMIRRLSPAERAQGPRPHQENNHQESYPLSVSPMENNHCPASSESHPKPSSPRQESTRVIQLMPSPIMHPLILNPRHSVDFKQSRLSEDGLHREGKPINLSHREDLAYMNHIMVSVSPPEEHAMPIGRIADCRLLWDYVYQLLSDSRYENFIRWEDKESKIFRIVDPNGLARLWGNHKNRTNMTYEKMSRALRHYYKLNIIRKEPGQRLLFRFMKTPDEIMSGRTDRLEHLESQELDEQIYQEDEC
Sequence of ELF1 (P32519 whole entry): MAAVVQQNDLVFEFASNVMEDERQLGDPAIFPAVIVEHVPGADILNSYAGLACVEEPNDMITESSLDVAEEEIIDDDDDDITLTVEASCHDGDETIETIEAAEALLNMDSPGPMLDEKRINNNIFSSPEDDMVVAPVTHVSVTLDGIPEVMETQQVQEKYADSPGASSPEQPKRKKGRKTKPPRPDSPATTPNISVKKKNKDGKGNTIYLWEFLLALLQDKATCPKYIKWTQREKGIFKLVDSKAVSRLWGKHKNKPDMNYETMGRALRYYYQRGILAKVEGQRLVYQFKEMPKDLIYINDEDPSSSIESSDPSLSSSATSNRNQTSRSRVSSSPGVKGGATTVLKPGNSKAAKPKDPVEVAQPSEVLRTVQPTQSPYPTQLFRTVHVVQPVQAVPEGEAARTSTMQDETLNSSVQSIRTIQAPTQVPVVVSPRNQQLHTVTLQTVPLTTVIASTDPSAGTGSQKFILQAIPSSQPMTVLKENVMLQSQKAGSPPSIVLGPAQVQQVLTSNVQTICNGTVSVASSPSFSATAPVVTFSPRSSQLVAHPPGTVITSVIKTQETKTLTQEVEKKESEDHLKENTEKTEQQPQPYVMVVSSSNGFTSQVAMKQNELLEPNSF
Sequence of SPIB (Q01892 whole entry): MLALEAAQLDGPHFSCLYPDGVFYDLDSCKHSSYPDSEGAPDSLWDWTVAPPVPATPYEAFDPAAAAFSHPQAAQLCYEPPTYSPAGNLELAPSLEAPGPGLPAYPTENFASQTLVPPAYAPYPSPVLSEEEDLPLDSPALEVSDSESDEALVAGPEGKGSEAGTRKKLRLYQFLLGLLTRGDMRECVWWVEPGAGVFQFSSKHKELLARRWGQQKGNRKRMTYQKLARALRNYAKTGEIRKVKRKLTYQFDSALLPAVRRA
Sequence of ELF4 (Q99607 whole entry): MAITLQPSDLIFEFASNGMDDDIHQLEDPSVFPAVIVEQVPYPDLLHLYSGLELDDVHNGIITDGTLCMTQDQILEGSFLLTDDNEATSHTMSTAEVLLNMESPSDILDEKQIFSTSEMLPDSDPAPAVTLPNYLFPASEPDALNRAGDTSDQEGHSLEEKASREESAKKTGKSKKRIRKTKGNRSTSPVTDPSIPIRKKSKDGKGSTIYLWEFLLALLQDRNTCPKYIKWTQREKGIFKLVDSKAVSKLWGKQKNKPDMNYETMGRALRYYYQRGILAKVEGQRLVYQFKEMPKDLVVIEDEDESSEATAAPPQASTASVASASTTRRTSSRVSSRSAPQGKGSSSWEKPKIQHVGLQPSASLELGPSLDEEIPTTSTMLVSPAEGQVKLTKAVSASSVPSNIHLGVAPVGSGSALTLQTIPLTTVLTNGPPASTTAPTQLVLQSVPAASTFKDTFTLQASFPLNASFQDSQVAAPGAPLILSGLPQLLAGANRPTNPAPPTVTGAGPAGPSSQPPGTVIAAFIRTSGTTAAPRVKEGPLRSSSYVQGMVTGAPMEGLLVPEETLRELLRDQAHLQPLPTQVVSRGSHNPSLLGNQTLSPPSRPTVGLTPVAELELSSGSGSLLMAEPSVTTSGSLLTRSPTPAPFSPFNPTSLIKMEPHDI
Sequence of ETV1 (P50549 whole entry): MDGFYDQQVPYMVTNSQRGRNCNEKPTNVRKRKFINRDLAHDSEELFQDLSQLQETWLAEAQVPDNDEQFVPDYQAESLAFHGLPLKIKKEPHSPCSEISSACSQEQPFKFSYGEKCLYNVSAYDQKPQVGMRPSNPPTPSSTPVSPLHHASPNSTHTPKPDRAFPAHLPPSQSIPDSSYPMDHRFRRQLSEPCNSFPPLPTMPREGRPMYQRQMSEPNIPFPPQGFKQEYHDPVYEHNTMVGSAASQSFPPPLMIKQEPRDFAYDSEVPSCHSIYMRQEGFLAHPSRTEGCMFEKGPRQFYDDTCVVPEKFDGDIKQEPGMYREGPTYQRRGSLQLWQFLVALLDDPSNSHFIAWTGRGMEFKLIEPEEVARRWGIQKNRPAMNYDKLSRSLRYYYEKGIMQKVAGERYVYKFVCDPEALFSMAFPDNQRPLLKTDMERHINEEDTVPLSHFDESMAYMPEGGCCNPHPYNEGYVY

For AGGACC, the binding signal was 1.07 fold enrichment (6-mer frequency, TF over GST control) in assay [1]; 1.07 fold enrichment (6-mer frequency, TF over GST control) in [2]; 1.09 fold enrichment (6-mer frequency, TF over GST control) in [3]; 1.06 fold enrichment (6-mer frequency, TF over GST control) in [4]; 1.02 fold enrichment (6-mer frequency, TF over GST control) in assay [5]; 1.05 fold enrichment (6-mer frequency, TF over GST control) in assay [6]. Moreover, the binding signal in [7] was 1.07 fold enrichment (6-mer frequency, TF over GST control); in [8] it was 1.04 fold enrichment (6-mer frequency, TF over GST control); in assay [9], 1.06 fold enrichment (6-mer frequency, TF over GST control); in assay [10] it was 1.18 fold enrichment (6-mer frequency, TF over GST control); in [11], 1.07 fold enrichment (6-mer frequency, TF over GST control); in assay [12], 1.04 fold enrichment (6-mer frequency, TF over GST control). Further, the binding signal in assay [13] was 1.06 fold enrichment (6-mer frequency, TF over GST control); in assay [14], 1.03 fold enrichment (6-mer frequency, TF over GST control); in assay [15] it was 1.02 fold enrichment (6-mer frequency, TF over GST control).
TCAGTT: the binding signal in assay [1] was 1.03 fold enrichment (6-mer frequency, TF over GST control); in assay [3], 1.03 fold enrichment (6-mer frequency, TF over GST control); in assay [8] it was 1 fold enrichment (6-mer frequency, TF over GST control); in [16], 1.08 fold enrichment (6-mer frequency, TF over GST control); in assay [10], 1.05 fold enrichment (6-mer frequency, TF over GST control); in assay [17] it was 1.04 fold enrichment (6-mer frequency, TF over GST control). Besides, the binding signal is 1.05 fold enrichment (6-mer frequency, TF over GST control) in [11]; 1.04 fold enrichment (6-mer frequency, TF over GST control) in assay [12]; 1.04 fold enrichment (6-mer frequency, TF over GST control) in assay [13]; 1.02 fold enrichment (6-mer frequency, TF over GST control) in [18]; 1.05 fold enrichment (6-mer frequency, TF over GST control) in assay [14]; 1.03 fold enrichment (6-mer frequency, TF over GST control) in [15].

Values taken from paper PMC7862700, “An all-to-all approach to the identification of sequence-specific readers for epigenetic DNA modifications on cytosine”.
